# Assay outcomes (PubChem)
# Hits are enriched below; roughly 0.65% of the tested compounds scored in any of these assays.
# BH1578 lux ind – quorum light induction in luxS cqsA deficient V. cholerae. 350,000 compounds, 0.16% hits. activation, % at 18.7 µM. V. cholerae BH1578 lux reporter, luminescence, 6 h. AID 588436; in the data active = activation mostly above about 9.7%, no sharp cut-off
# UGM FP inh – blocks M. tuberculosis UGM enzyme | AID 504406 | 320,000 compounds, 0.06% hits | purified UGM, fluorescence polarization probe displacement | inhibition, % at 10 µM; in the data active = inhibition above about 10%, passing the limit was not always enough
# TcdB GH inh – TcdB glycohydrolase inhibition. inhibition, % at 9.99 µM. P18177. TcdB glycohydrolase enzymatic assay, plate reader. 350,000 compounds, 0.24% hits; in the data active = inhibition above about 10%
# Target sequence (P18177 whole entry, looked up): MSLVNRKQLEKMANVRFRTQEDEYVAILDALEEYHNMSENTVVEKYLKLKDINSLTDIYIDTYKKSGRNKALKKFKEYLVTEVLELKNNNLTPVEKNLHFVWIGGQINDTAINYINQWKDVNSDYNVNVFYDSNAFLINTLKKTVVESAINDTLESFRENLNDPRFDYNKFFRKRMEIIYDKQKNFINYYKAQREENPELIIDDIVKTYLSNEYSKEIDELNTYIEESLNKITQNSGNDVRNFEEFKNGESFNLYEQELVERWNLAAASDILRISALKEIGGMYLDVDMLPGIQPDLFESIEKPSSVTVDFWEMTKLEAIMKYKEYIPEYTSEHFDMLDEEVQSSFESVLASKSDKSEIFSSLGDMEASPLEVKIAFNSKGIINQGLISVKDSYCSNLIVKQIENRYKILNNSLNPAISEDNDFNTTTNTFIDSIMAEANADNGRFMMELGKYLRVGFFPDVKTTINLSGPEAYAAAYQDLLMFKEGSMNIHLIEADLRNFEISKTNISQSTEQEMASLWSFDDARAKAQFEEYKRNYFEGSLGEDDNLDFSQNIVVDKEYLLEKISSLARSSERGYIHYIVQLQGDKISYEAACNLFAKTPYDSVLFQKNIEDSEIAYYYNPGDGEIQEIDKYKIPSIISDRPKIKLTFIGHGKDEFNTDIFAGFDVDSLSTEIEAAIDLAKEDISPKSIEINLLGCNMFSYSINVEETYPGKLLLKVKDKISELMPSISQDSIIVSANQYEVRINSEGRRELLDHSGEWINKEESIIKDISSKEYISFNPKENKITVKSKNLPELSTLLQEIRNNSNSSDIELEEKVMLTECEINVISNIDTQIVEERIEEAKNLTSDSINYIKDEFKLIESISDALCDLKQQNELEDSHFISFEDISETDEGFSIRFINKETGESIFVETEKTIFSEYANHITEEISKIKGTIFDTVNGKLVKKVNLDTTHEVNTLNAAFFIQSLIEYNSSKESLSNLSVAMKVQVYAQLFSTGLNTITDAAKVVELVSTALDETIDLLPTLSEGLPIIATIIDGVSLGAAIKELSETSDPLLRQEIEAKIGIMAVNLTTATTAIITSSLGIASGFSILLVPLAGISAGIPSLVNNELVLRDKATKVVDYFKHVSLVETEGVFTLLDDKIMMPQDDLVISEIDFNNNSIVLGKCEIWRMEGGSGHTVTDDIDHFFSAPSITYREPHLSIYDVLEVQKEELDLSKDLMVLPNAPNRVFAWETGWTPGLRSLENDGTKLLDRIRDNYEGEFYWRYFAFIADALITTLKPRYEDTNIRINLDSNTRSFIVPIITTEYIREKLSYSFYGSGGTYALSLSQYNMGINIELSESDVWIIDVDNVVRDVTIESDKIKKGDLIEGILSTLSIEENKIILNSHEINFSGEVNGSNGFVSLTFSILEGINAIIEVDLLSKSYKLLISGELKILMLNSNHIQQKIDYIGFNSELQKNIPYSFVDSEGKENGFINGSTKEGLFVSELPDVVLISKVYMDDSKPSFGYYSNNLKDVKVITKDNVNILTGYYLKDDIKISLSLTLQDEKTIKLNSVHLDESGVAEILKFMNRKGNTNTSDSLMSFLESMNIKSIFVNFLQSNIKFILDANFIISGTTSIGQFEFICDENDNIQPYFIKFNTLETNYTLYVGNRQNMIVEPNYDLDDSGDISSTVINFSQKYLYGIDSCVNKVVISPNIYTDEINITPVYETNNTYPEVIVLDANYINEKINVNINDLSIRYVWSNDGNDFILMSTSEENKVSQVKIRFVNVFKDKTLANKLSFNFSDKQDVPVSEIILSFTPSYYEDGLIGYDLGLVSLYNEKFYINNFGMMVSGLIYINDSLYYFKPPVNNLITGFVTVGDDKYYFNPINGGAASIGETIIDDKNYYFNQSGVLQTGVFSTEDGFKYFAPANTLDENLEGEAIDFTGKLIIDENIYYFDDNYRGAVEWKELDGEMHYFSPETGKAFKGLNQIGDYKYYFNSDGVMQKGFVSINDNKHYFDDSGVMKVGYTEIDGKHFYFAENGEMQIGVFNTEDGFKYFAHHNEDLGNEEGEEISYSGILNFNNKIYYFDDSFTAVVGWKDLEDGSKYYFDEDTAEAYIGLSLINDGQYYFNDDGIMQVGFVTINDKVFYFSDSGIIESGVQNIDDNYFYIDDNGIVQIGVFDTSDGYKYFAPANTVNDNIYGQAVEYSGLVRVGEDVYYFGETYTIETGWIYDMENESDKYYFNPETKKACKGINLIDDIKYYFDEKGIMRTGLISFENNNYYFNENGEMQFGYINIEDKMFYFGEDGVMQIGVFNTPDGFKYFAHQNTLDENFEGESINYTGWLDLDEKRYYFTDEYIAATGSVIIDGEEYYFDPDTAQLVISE
# PrP 5UTR inh – suppresses PrP 5' UTR mRNA reporter expression | cell-based PrP 5' UTR mRNA reporter, plate reader | inhibition, % (test concentration not listed) | 340,000 compounds, 0.35% hits | AID 488862; in the data active = inhibition above about 52%
# Yp Topo-I inh – blocks Yersinia pestis topoisomerase I activity; AID 504884; activity, % at 10 µM; 360,000 compounds, 0.064% hits; Y. pestis Topo-I cleavage product accumulation, plate reader; in the data active = activity above about 50%, passing the limit was not always enough
# Hits are given with their value; . = inactive; / = no result shown; + = active, no number.
SMILES,BH1578 lux ind,UGM FP inh,TcdB GH inh,PrP 5UTR inh,Yp Topo-I inh
C[C@@H]1CN([C@@H](C)CO)C(=O)c2cccc(N(C)C)c2O[C@H]1CN(C)Cc1ccc2c(c1)OCO2,/,/,.,/,/
COCc1cc(C)nc(SCc2ccc(Cl)cc2)c1C#N,.,.,.,.,.
COc1ccc(CNC(=O)CSc2nc(-c3ccccc3)cc(-c3cccs3)c2C#N)cc1,.,.,/,.,.
Cn1c(=O)[nH]c(=O)c2c1[nH]c(=S)n2CCCc1ccccc1,.,/,12,.,.
CC1CCN(c2ccc(-c3cccs3)nn2)CC1,.,.,.,80,.
COCC#Cc1ccc2c(c1)O[C@@H](CN(C)Cc1ccccc1)[C@@H](C)CN([C@@H](C)CO)S2(=O)=O,/,/,.,/,/
CN(C)Cc1cc(C(C)(C)C)cc(N2CCOCC2)c1O,.,/,.,.,.
C[C@H](NC(=O)C[C@H]1C[C@H]2c3cc(NC(=O)CC4CC4)ccc3O[C@H]2[C@@H](CO)O1)c1ccccc1,/,/,.,/,/
C[C@@H]1CN([C@@H](C)CO)C(=O)Cc2cc(NC(=O)CCC(F)(F)F)ccc2O[C@H]1CN(C)Cc1ccc(C(=O)O)cc1,/,/,.,/,/
COc1ccc(NC(=O)N(C)C[C@@H]2Oc3c(NC(=O)CCCCCC(=O)Nc4ccccc4N)cccc3C(=O)N([C@H](C)CO)C[C@H]2C)cc1,/,/,.,/,/
Nc1c(C(=O)Nc2ccccc2F)sc2nc(Cc3ccccc3)cc(C(F)(F)F)c12,.,26,.,/,.
O=[N+]([O-])c1ccccc1NS(=O)(=O)c1ccccc1,.,/,.,/,.
Cc1cc(C)nc(/N=C(\N)Nc2ccccc2-c2ccccc2)n1,.,.,10,.,.
C[C@H](CO)N1C[C@H](C)[C@H](CN(C)Cc2ccncc2)Oc2ccc(NC(=O)Cn3cnnn3)cc2CC1=O,/,/,.,/,/
CO[C@@H]1CN(C)C(=O)c2ccc(NC(=O)C3CCCC3)cc2OC[C@H](C)N(C(=O)CC2CC2)C[C@@H]1C,/,/,.,/,/
Cc1ccccc1OCC(=O)Nc1ccccc1N1CCCCC1,.,.,/,.,55
N/C(=N\N=C\c1ccc(O)cc1)c1nonc1N,.,.,28,.,.
O=C(NCC[C@H]1CC[C@H](NS(=O)(=O)c2cccc(Cl)c2)[C@@H](CO)O1)c1cnccn1,/,/,.,/,/
COc1cccc2c(=O)cn[nH]c12,.,11,/,.,.
Cc1ccc(NC(=O)Cn2cc(C(=O)C3CC3)c3ccccc32)c(C)c1,.,.,.,.,76
COc1ccc(C(=O)Nc2ccc(C(=O)OCC(=O)c3ccccc3)cc2)cc1,/,.,/,.,.
N#C/C(=C\c1cn(Cc2ccccc2F)c2ccccc12)C(=O)NCc1ccco1,.,.,/,.,83
COc1ccccc1NC(=O)Nc1nnc(CC(=O)Nc2ccccc2C)s1,.,.,.,76,.
CCCS(=O)(=O)N1CCC(C(=O)NC2CCCC(C)C2C)CC1 (stereo not given),.,.,/,.,.
O=C(c1cc(-c2ccc3c(c2)OCO3)on1)N1CCN(c2ccccc2)CC1,.,.,/,.,.
SMILES,BH1578 lux ind,UGM FP inh,TcdB GH inh,PrP 5UTR inh,Yp Topo-I inh
S=c1[nH]nc2ccccn12,.,/,26,.,.
COCC(=O)N1C[C@@H]2[C@H](c3ccccc31)[C@@H](CO)N2Cc1ccccc1Cl,/,/,.,/,/
COCC(=O)N1CC[C@@H]2[C@H]1c1cc(-c3ccccc3)ccc1N(C)[C@H]2CO,/,/,11,/,/
COc1ccccc1OCC(=O)Nc1ccc(-c2nnc(-c3ccco3)o2)cc1,.,.,12,.,.
C[C@H](CO)N1C[C@H](C)[C@H](CN(C)C(=O)Nc2ccccc2)Oc2ccc(NC(=O)Nc3cccc4ccccc34)cc2C1=O,/,/,.,/,/
COc1cccc(CC(=O)OCC(=O)Nc2c(C)nn(-c3ccccc3)c2C)c1,.,/,11,.,.
CC(C)OC(=O)CC(=O)c1sc2nc3c(cc2c1N)CN(C)CC3,/,16,/,/,/
COc1ccc(C2=NS(=O)(=O)N(C)C(C(=O)NCc3ccc4c(c3)OCO4)=C2)cc1,.,.,100,.,.
CC(Oc1cccc(Cl)c1)C(=O)Nc1ccccc1N1CCCCC1 (stereo not given),.,.,.,.,.
CCn1cc(C(=O)O)c(=O)c2cc(F)c(N3CCN(C(=S)NC(=O)c4ccccc4Br)CC3)cc21,.,.,10,.,.
CN(C)CCNC(=O)c1cc2c(s1)-c1ccc(Cl)cc1SC2,.,.,12,.,.
CC(C)c1ccc(N(CC(=O)NCc2ccc(F)cc2)C(=O)c2snc(C(N)=O)c2N)cc1,.,.,.,.,67
CCNC(=O)C[C@@H]1CC[C@H]2[C@H](COc3ccc(NC(C)=O)cc3C(=O)N2C)O1,/,/,10,/,/
Cc1nc(N)nc(-c2ccccc2O)n1,17,.,/,.,.
NC(Cc1ccccc1)c1nc(-c2ccccc2)no1 (stereo not given),.,.,.,.,.
O=C(O)C1C(=O)NCC1c1ccccc1 (stereo not given),.,.,24,.,.
Cc1ccn(CCC(=O)NC2CC(C)(C)Cc3c2cnn3-c2ccccc2C)n1 (stereo not given),.,.,10,.,.
CCCC(=O)Nc1ccc2c(c1)C(=O)N(C)C[C@H](OC)[C@@H](C)CN(CCc1ccccc1)[C@H](C)CO2,/,/,.,/,/
Cc1ccc(NC(=O)N2CCCCC2)cc1NC(=O)N1CCCCC1,.,.,.,.,.
C=C1CCN(Cc2ccccc2)S(=O)(=O)c2ccccc21,.,.,11,.,.
COc1cccc(/C=N/Nc2ncnc3scc(-c4ccccc4)c23)c1O,.,.,/,.,67
CCCCOc1ccc(NC(=O)c2cnc(C)cn2)cc1,17,.,/,.,.
CCC(=O)N1[C@@H](CO)[C@@H](c2ccccc2)[C@@H]1CN(C)C(=O)c1ccccc1F,/,/,.,/,/
O=Nc1c(O)n(Cc2ccc(Cl)cc2)c2ccccc12,226,.,/,.,.
COc1ccc(N2C(=O)c3cccc4c(N(C)CCO)ccc(c34)C2=O)cc1,.,21,.,.,.
SMILES,BH1578 lux ind,UGM FP inh,TcdB GH inh,PrP 5UTR inh,Yp Topo-I inh
Cc1noc(C)c1NC(=O)N(C)C[C@H]1OCCCC[C@@H](C)Oc2ccc(NS(=O)(=O)c3ccc(Cl)cc3)cc2C(=O)N([C@H](C)CO)C[C@H]1C,/,/,.,/,/
CC1=Nc2ccccc2/C1=C\c1nc(-c2ccc(C(F)(F)F)cc2)oc1O,.,12,.,/,.
O=C(C[C@H]1CC[C@@H]2[C@H](COC[C@H](O)CN2Cc2nccs2)O1)NCc1ccc(F)cc1,/,/,.,/,/
C/C(Cl)=C\Cn1c(O)c(N=O)c2ccccc21,+,.,.,.,.
COCC#Cc1ccc([C@H]2[C@@H](CO)N3CCCCN(Cc4cccnc4)C[C@@H]23)cc1,/,/,.,/,/
O=C1CCN(Cc2ccccc2)S(=O)(=O)c2ccccc21,.,.,.,.,.
COc1ccccc1N1C(=O)C2C(C(=O)c3ccccc3)=NN(c3ccccc3)C2C1=O (stereo not given),.,.,.,.,.
CNC(=O)c1cc2cc(OC)ccc2n1CCN(C)C,.,.,/,.,.
CN1C(=O)C(c2nnc(Nc3cccc4ccccc34)s2)C2CC1(C)Oc1ccccc12 (stereo not given),.,.,11,.,.
COc1ccc(N=Nc2cc(OC)c(N)cc2OC)cc1,.,/,10,.,.
